# Source: PubChem BioAssay (Tox21)
# Records with an inconclusive call do not appear. Unmarked numbers belong to inactive results. Active and inactive are the calls of the source. The call rests on the fitted dose curve; in most records, active means well fitted activation curve with a large enough effect in the repeat runs; inconclusive means weak or mixed curves; inactive means flat fitted curve, though single readings scatter.
# Experiment: A CellTox Green Cytotoxicity Assay to monitor cytotoxicity in HepG2 cells - 16 hour (AID 1224876); further: nearly all actives have a fitted effect of over 45% in size
# Conditions: CellTox Green fluorescence; series mostly up to 76.8 µM; cytotoxicity increase: at the top concentration
# Excerpt: National Center for Advancing Translational Sciences [NCATS]
# NIH Chemical Genomics Center [NCGC]
# U.S. Environmental Protection Agency [EPA]
# National Institutes of Environmental Health Sciences [NIEHS]
# National Toxicology Program [NTP]
# Cell-based models are critical for drug discovery. Determining the natural cytotoxic effects resulting from test compounds is an essential research activity. A CellTox Green Cytotoxicity Assay to monitor cytotoxicity in real time of continues cell culture during 40 hours of the compound treatment was used to screen Tox21 10K library compounds in HepG2 cells. CellTox Green Cytotoxicity Assay is a nonlytic, homogeneous, biofluorescent method to measure cytotoxicity in cell culture after experimental manipulation. The assay system uses a proprietary asymmetric cyanine dye that is excluded from viable cells but preferentially stains the dead cell's DNA. […] Viable cells produce no appreciable increases in fluorescence. Therefore, the fluorescence signal produced by the binding interaction with dead cell DNA is proportional to cytotoxicity.
# The mixture of HepG2 cell suspension and reagents were dispensed at 600cells/6 ul/well in 1536-well tissue culture treated black solid bottom plates using a Multidrop dispenser. After the assay plates were incubated at a 37 C/5% CO2 incubator for 5 hours, 23 nL of compounds dissolved in DMSO, positive and negative controls was transferred to the assay plate by a pintool work station. The plates were incubated at 37 C for 40 hours. The fluorescence intensity were measured at 0h, 8h, 16h, 24h, 32h and 40h time points using ViewLux plate reader during compound treatment.
# On the % scale 0 is the no-effect control and ±100 the full control effect; potency means the concentration at half of the fitted maximal effect.
SMILES,cytotoxicity increase,Potency
C[C@@H]1NC(=O)[C@@H](N)CNC(=O)[C@H](C2CCNC(N)=N2)NC(=O)/C(=C/NC(N)=O)NC(=O)[C@H](CNC(=O)C[C@@H](N)CCCN)NC1=O (stereo not given in full),-2.83% [at 0.29 µM],–
CCCOc1ccc(C(=O)OCCN(CC)CC)cc1N,-9.06% [at 35.3 µM],–
CCCCN(CCCC)CCCCCCN(CCCC)CCCC,-4.73%,–
COC(=O)c1c(C)cc(O)c(C)c1O,16%,–
CCCc1ccc(O)c(OC)c1,0.916%,–
NC(=O)CC[C@@H](N)C(=O)O,-2.39% [at 35.3 µM],–
CC(=O)SCC(CC(=O)c1ccc(C)cc1)C(=O)O (stereo not given),0.909% [at 35.3 µM],–
Cc1cc(C)c(C)c(C)c1,-4.3%,–
COc1ccc2cc(CCC(C)=O)ccc2c1,-2.51% [at 35.3 µM],–
Cc1ccccc1C#N,-2.68%,–
O=C(O)COc1ccc2ccccc2c1,-7.38%,–
CC(=O)Oc1ccc(C(C)=O)cc1,1.11%,–
Cc1nnc(C(=O)NC(C)(C)c2nc(C(=O)NCc3ccc(F)cc3)c(O)c(=O)n2C)o1,-5.13% [at 35.3 µM],–
CCN1CCN(C(=O)N[C@@H](C(=O)N[C@@H]2C(=O)N3[C@@H]2SC(C)(C)[C@H]3C(=O)O)c2ccccc2)C(=O)C1=O,-19.1% [at 35.3 µM],–
CN1C(CCl)Nc2cc(Cl)c(S(N)(=O)=O)cc2S1(=O)=O (stereo not given),-5.09% [at 35.3 µM],–
COC(=O)c1cc(Cl)c(NC(C)=O)cc1OC,-5.89% [at 35.3 µM],–
N#Cc1cc(NC(=O)C(=O)O)c(Cl)c(NC(=O)C(=O)O)c1,-0.475% [at 35.3 µM],–
C=CC(=O)CC,-6.9%,–
O=Cc1ccc(C(=O)O)cc1,-5.15%,–
C=C(C)C(=O)OCCCC,14.6%,–

SMILES,cytotoxicity increase,Potency
CCOC(=O)[C@H](CCc1ccccc1)N[C@H]1CS[C@H](c2cccs2)CN(CC(=O)O)C1=O,-2.12% [at 35.3 µM],–
C[C@@H]1CC[C@@]2(OC1)O[C@H]1C[C@H]3[C@@H]4CC[C@H]5C[C@@H](O)CC[C@]5(C)[C@H]4CC(=O)[C@]3(C)[C@H]1[C@@H]2C,-10% [at 6.97 µM],–
CC(=O)Nc1ccc(OCCOCCOc2ccc(NC(C)=O)cc2)cc1,-3.51% [at 35.3 µM],–
O=C1c2ccccc2C(=O)N1CO,1.82%,–
CCCCCCCCOCCC#N,-7.25%,–
CC/C=C\CCOC(=O)c1ccccc1,23.7%,–
CC/C=C/CCCCCCCCCCOC(C)=O,-19.7%,–
CC(=O)OC/C=C(/C)CCC=C(C)C,-12.3%,–
CC(C)C[P+](C)(CC(C)C)CC(C)C,1.98%,–
CC(C)c1cc(C(C)C)cc(C(C)C)c1,-9.49%,–
CC/C=C\CCCCCCCCCCOC(C)=O,0.511%,–
Cc1cc(O)c(Cl)cc1C,–,49 µM (active)
CCCCCCCCS(=O)(=O)O,12%,–
C=COCCCCO,-15.9%,–
CCCCC(CC)COC(=O)CC#N (stereo not given),3.64%,–
CCN(CC)CC(=O)Oc1ccc(NC(C)=O)cc1,-10.8% [at 35.3 µM],–
CNC(=O)c1c(I)c(NC(C)=O)c(I)c(C(=O)O)c1I,-13.8% [at 35.3 µM],–
C=CCCCCCCCCOC(C)=O,6.84%,–
CCC(C)c1nccnc1OC (stereo not given),-3.88%,–
CC(C)(O)c1ccc(C(C)(C)O)cc1,3.82%,–
